# Screening data: PubChem BioAssay, several laboratories
# FBA Mtb inh: Mtb fructose-bisphosphate aldolase inhibition | AID 588726 | purified M. tuberculosis FBA, fluorescence read-out | inhibition, % at 1 µM | actives 2.3% (n = 360,000); in the data active = inhibition above about 27%;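 note: 0% = vehicle and 100% = reference inhibitor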
# Target sequence (P9WQA3 whole entry, looked up): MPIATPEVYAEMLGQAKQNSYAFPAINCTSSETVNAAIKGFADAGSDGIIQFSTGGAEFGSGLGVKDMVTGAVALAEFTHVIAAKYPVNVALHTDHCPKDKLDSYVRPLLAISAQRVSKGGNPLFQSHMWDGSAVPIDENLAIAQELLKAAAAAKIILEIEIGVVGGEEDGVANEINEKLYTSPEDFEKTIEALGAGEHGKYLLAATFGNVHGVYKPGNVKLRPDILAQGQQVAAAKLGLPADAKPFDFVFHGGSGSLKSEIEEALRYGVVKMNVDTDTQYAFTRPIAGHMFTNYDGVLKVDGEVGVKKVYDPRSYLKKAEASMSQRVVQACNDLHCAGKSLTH
# Mtb BioA inh: blocks M. tuberculosis BioA enzyme activity | purified M. tuberculosis BioA enzyme, plate reader | inhibition, % at 9.99 µM | actives 0.096% (n = 360,000); in the data active = inhibition above about 40%
# GDH-TPI inh: inhibits GDH-TPI coupling enzymes, artifact for Mtb FBA screen; GDH-TPI coupled enzyme counterscreen, NADH absorbance; inhibition, % at 4.8 µM; actives 1.2% (n = 360,000); in the data active = inhibition above about 30%;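 note: 0% = DMSO wells and 100% = wells lacking the enzyme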
# BH1578 lux ind: inducers of Vibrio cholerae quorum light production without autoinducers | AID 588436 | V. cholerae BH1578 lux reporter, luminescence, 6 h | activation, % at 18.7 µM | actives 0.16% (n = 350,000); in the data active = activation mostly above about 9.7%, no sharp cut-off
# An asterisk follows results filed as active; i = inactive; nt = no result shown; + = active, no number. This is a sample that favours compounds with a hit; in the whole collection about 3% have one here.
SMILES,FBA Mtb inh,Mtb BioA inh,GDH-TPI inh,BH1578 lux ind
N#CC1=C2SC=C(c3ccc(Br)cc3)N2CCCC1=O,-1,nt,3,-1
CCC(C)NCCOc1ccccc1C (configuration not stated),1,0,9,24*
CCn1c(SCC(=O)NC(C)C)nnc1-c1cccs1,1,-2,9,17*
COc1ccc(-c2nc(CSCC(=O)N3CCC4(CC3)OCCO4)c(C)o2)cc1OC,8,nt,-3,-1
C/C(=N\Nc1ccc(Cl)c(C(=O)O)c1)c1cc2ccccc2o1,-1,-1,31*,i
COC(=O)/C=C1\S/C(=N/N=C/c2ccccc2)NC1=O,-3,0,46*,0
Cc1ccc(N2C(=O)c3ccccc3C2C(=O)c2ccc(O)cc2O)cc1 (configuration not stated),-5,nt,43*,0
O=C(Nc1ccccc1C(=O)O)c1ccccc1,7,-2,1,i
CCOC(=O)c1ccc2[nH]c(C)c(C)c2c1,1,0,6,nt
O=C(c1ccoc1)N1CCN(c2cc(-c3ccco3)nc3cc(-c4ccccc4)nn23)CC1,113*,0,28,i
Cc1noc(C)c1S(=O)(=O)Nc1ccc2c(c1)CC(=O)N([C@@H](C)CO)C[C@H](C)[C@H](CN(C)Cc1ccc3c(c1)OCO3)O2,nt,-2,nt,nt
C/C=C/c1cnc2c(c1)C(=O)N([C@@H](C)CO)C[C@H](C)[C@H](CN(C)C(=O)Nc1c(C)noc1C)O2,nt,-1,nt,nt
C/C(=N\Nc1nccnc1Cl)c1ccc(Cl)c(Cl)c1,-2,-1,41*,0
O=C(C[C@@H]1CC[C@H](NS(=O)(=O)c2ccc(F)cc2)[C@H](CO)O1)N1CCC(Cc2ccccc2)CC1,nt,2,nt,nt
CC(C)NC(=O)Nc1ccc2c(c1)CC(=O)N([C@H](C)CO)C[C@H](C)[C@H](CN(C)S(=O)(=O)c1cccs1)O2,nt,0,nt,nt
COC1C(OC(=O)/C=C/C=C/C=C/C=C/C(=O)O)CCC2(CO2)C1C1(C)OC1CC=C(C)C (configuration not stated) (tested in a mixture with another compound),-1,nt,64*,i
O=C(c1cc(-c2ccc(Br)cc2)nc2ccccc12)N1CCN(c2ccccc2O)CC1,-1,-2,-5,-4
Cc1noc(C)c1S(=O)(=O)Nc1ccc2c(c1)C(=O)N([C@@H](C)CO)C[C@H](C)[C@H](CN(C)Cc1ccccc1)OCCCC[C@@H](C)O2,nt,1,nt,nt
CCNC(=O)C[C@@H]1CC[C@H](NC(=O)C2CCC2)[C@H](CO)O1,nt,-1,nt,nt
C[C@@H]1CN([C@H](C)CO)S(=O)(=O)c2ccc(Br)cc2O[C@H]1CN(C)C(=O)c1cnccn1,nt,5,nt,nt
Cc1ccccc1S(=O)(=O)N1CC[C@@H]2[C@@H](CO)N(C)c3ccc(-c4ccc(F)cc4)cc3[C@@H]21,nt,9,nt,nt
CN(C(=O)NC1CCCCC1)[C@H]1C[C@H]2c3[nH]c4ccccc4c3CCN2C(=O)[C@H]1CO,152*,2,18,i
CCOC(=O)C1C(=O)C=C(c2ccc(C)cc2)CC1c1ccco1 (configuration not stated),0,2,6,-7
S=c1sc2c(N3CCN(Cc4ccccc4)CC3)ncnc2n1-c1ccccc1,2,-1,6,i
CC1CCN(C(=O)CSCC(=O)O)CC1,150*,nt,-8,-1
SMILES,FBA Mtb inh,Mtb BioA inh,GDH-TPI inh,BH1578 lux ind
COc1cc(/C=N/NC(=O)C(=O)NCc2ccco2)ccc1O,-2,-3,32*,-2
CCC(=O)N1C[C@H](C)[C@@H](OC)CN(C)C(=O)c2cc(NC(=O)COC)ccc2OC[C@@H]1C,nt,-1,nt,nt
CCN1CCN(C(=O)c2ccc3c(c2)N(Cc2ccc(C)cc2)CCS3)CC1,26,1,7,0
COc1ccc(COc2cc(-c3cccc(OC)c3)nc3ccc(NC(=O)c4ccc(N(C)C)cc4)cc23)cc1,8,-1,38*,i
Nc1nc2ccc(-c3nc4ccccc4o3)cc2s1,+,-1,41*,0
CCOC(=O)c1c(-c2cccc([N+](=O)[O-])c2)cn2ccccc12,-9,nt,2,i
COCC(=O)Nc1ccc(-c2cn3cccnc3n2)cc1,+,1,25,0
Cc1ccc(C(=O)CSc2nc(N)cc(=O)[nH]2)cc1,1,0,-2,0
CC(C)NC(=O)Nc1cccc2c1O[C@@H](CN(C)C(=O)Nc1cccc3ccccc13)[C@@H](C)CN([C@@H](C)CO)C2=O,nt,1,nt,nt
CCN(CC)C(=O)COc1ccc(/C=N/NC(=O)c2cc(-c3ccccc3OC)nc3ccccc23)cc1OC,-1,nt,42*,-1
COc1ccc(C(C(=O)NC(C)(C)C)N(C(=O)CCC(=O)Nc2cc(C)on2)c2cccc(F)c2)cc1 (configuration not stated),0,2,-8,0
CC(C)(O)[C@H]1Cc2cc3ccc(=O)oc3cc2O1,+,3,24,i
